Screening results from PubChem.
PG9 Ab binder – binders of HIV-1 gp120 antibody PG9, primary screen, biochemical, TR-FRET; TR-FRET gp120-PG9 antibody binding; inhibition, % at 6.7 µM; 360,000 compounds, 0.43% hits; AID 624416, 2012; in the data active means inhibition above about 8.5%
PP5 inh – PP5 phosphatase inhibitors, primary screen, biochemical, fluorescence | Serine/threonine-protein phosphatase 5 (Homo sapiens), P53041 | purified PP5c, OMFP substrate fluorescence | inhibition, % at 6.7 µM | 320,000 compounds, 0.18% hits | AID 1987, 2009;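 active means inhibition above the campaign's mean inhibition across all tested compounds plus 3 SD, cut at about 9.5% in these data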
Target sequence (P53041 whole entry, looked up): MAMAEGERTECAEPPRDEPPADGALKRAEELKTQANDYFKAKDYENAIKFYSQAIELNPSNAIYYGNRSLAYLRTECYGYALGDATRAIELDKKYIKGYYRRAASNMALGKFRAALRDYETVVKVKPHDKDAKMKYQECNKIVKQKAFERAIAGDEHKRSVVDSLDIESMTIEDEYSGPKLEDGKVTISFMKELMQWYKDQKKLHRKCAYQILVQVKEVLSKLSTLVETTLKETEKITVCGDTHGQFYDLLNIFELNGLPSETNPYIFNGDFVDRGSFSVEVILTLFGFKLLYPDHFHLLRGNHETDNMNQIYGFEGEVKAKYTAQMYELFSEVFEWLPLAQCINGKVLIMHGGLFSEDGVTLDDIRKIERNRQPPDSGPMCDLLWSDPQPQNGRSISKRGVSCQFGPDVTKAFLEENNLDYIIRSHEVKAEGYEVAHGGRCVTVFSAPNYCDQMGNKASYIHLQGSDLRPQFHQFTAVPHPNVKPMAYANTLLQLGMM
PP1 counter – PP1-alpha phosphatase inhibitors, primary screen, counter-screen for PP5 inhibitor project, biochemical, fluorescence, OMFP substrate, single point; Serine/threonine-protein phosphatase PP1-alpha catalytic subunit (Homo sapiens), P62136; purified PP1alpha; inhibition, % at 6.7 µM; 320,000 compounds, 0.9% hits; AID 2235, 2010;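 active means inhibition above the mean inhibition of all tested compounds plus 3 SD, computed separately for each screening campaign, cut at about 15% in these data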
Rev-erbA mod – modulators of Rev-erb alpha DNA binding, primary screen, biochemical, FITC-DNA, fluorescence polarization, uHTS. Nuclear receptor subfamily 1 group D member 1 (Homo sapiens), P20393. Rev-erbα–FITC-DNA binding, 90 min. activity, % at 10 µM. 370,000 compounds, 0.79% hits;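 active means activity above about 14%, limit read from the data; passing the limit was not always enough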
proKLK7 act – proKLK7 zymogen activators, primary screen, biochemical, fluorescence intensity | purified proKLK7, EDANS-DABCYL substrate fluorescence; 100% is mature enzyme control, 0% vehicle | activation, % at 7 µM | 370,000 compounds, 0.9% hits | AID 652039, 2013;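 active means activation above the mean of all tested compounds plus 3 SD, computed per campaign excluding outliers beyond control limits, cut at about 13% in these data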
Target sequence (P49862 whole entry, looked up): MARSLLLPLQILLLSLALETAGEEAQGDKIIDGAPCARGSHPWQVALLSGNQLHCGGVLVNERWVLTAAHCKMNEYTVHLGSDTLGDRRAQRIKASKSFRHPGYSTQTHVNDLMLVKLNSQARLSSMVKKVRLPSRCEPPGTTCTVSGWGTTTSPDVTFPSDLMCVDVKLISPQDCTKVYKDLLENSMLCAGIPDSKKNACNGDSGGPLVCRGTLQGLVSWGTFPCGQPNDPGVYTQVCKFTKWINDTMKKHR
JMJD2C inh – inhibitors of GASC-1 histone demethylase, primary screen, biochemical, fluorescence, DELFIA europium. Lysine-specific demethylase 4C (Homo sapiens), Q9H3R0. GST-JMJD2C(1-420) H3K9me3 demethylation. inhibition, % at 2.35 µM. 330,000 compounds, 0.069% hits. AID 2099, 2009;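 active means more than half of a compound's replicate wells show inhibition beyond 50%, single wells judged on their own value; inconclusive means some, but no more than half, of replicates pass 50% inhibition; inactive means no replicate passes 50% inhibition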;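 further: signal counts dimethyl H3K9 product captured on neutravidin plate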
Rev-erbA confirm – modulators of Rev-erb alpha DNA binding, confirmation, biochemical, FITC-DNA, fluorescence polarization, single point; shares compounds with Rev-erbA mod; 90 min; activation, % at 25 µM; 3,000 compounds, 61% hits; AID 1259319, 2017;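 active means activation at or above a set limit, or at least 3 SD above the negative control mean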
RORg counter – modulation of RORgamma DNA binding, dose response, counter-screen for Rev-erb alpha modulator project, biochemical, fluorescence polarization, FITC-DNA. shares compounds with Rev-erbA mod. purified RORgamma protein-FITC-DNA binding. IC50, µM. 910 compounds, 8% hits. AID 1259320, 2017;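 active means Compounds whose fitted half-maximal concentration for disrupting protein-DNA binding is below 10 micromolar; the record names Rev-erb in its text, so the target is in doubt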
Each line names hits and unclear results; the compound was inactive in the other large screens (follow-up assays come after a bar, where shown). Hits are enriched below; roughly 2.8% of the tested compounds scored in any of these assays.

CCOc1ccc2c(c1)nc(SCC(=O)c1ccc(Br)s1)n2C	Rev-erbA mod 25.1 | Rev-erbA confirm inactive
Cc1cccc(C)c1NC(=O)CSc1ncnc2[nH]ncc12	Rev-erbA mod 23 (no result: PP5 inh, PP1 counter) | Rev-erbA confirm 18
CCN(CC)c1ccc2cc(S(=O)(=O)c3ccc(Cl)cc3)c(=O)oc2c1	Rev-erbA mod 17 | Rev-erbA confirm 19
CCCCOCC1CN(CCCC)S(=O)(=O)c2c(NCc3cc(OC)c(OC)c(OC)c3)cccc2O1 (centres undefined)	none (no result: PP5 inh, PP1 counter, JMJD2C inh)
COc1ccc2cc(C(=O)N/N=C/c3sc4ccccc4c3O)ccc2c1	Rev-erbA mod 28 | Rev-erbA confirm 27
Cc1c(C(=O)Nc2ccc(Cl)cc2)c2ccccn2c1C(=O)c1ccccc1	Rev-erbA mod 43 | Rev-erbA confirm 18
CCCc1nc2c(C)cc(Br)cn2c1Cc1ccccc1OC	none (no result: PP5 inh, PP1 counter, JMJD2C inh)
O=[N+]([O-])c1ccc(C[n+]2cccc3ccccc32)cc1	none
CCOc1cc(C2Nc3ccccc3C(=O)N2c2ccccc2OC)ccc1O (centres undefined)	none
CCCCNC(=O)C1CCCN1C(=O)Nc1cccc(C)c1 (centres undefined)	none (no result: PG9 Ab binder, PP5 inh, PP1 counter, JMJD2C inh)
Cc1cc(C)nc(NC(=S)N2CCN(c3ccc(Cl)c(Cl)c3)CC2)c1	none (no result: PG9 Ab binder, PP5 inh, PP1 counter, proKLK7 act, JMJD2C inh)
COC(=O)C1CN(Cc2ccccc2)CCS(=O)(=O)N1Cc1cn(Cc2ccc(F)cc2)nn1 (centres undefined)	none (no result: PG9 Ab binder, PP5 inh, PP1 counter, JMJD2C inh)
CCOC(=O)C1Nc2ccc(C(F)(F)F)cc2C2c3ccccc3CC12 (centres undefined)	Rev-erbA mod 36.4, proKLK7 act 20.9 | Rev-erbA confirm inactive
Cn1c(/C(C#N)=C(\O)COc2ccc3ccccc3c2)nc2ccccc21	Rev-erbA mod 22.8 | Rev-erbA confirm inactive
CCN(CC)c1ccc(/C=C(\C#N)C(N)=S)cc1	Rev-erbA mod 76 | Rev-erbA confirm 64 | RORg counter inactive
O=C(OCc1ccc([N+](=O)[O-])cc1)C1CC(=O)N(Cc2ccccc2)C1 (centres undefined)	none (no result: PP5 inh, PP1 counter)
Clc1cccc(Cc2c(-c3cccc(Cl)c3)nc3ccc(Br)cn23)c1	Rev-erbA mod 26 (no result: PP5 inh, PP1 counter, JMJD2C inh) | Rev-erbA confirm 19
C=CCN1[C@@H](C)[C@H](c2ccccc2)Oc2cccc(N3CCCC3)c2S1(=O)=O	none (no result: PP5 inh, PP1 counter, JMJD2C inh)
CC(C)Cn1c(N)c(C(=O)COC(=O)c2cc(C(F)(F)F)nc3c(C(F)(F)F)cccc23)c(=O)n(C)c1=O	Rev-erbA mod 46 | Rev-erbA confirm 21
Cc1ccc(S(=O)(=O)NC(CCCNC(=O)OCc2ccccc2)C(=O)O)cc1 (centres undefined)	none (no result: PP5 inh, PP1 counter, JMJD2C inh)
CCN(CC)CCN1C(=O)C(=O)/C(=C(/O)c2ccc(OC(C)C)cc2)C1c1ccncc1 (centres undefined)	none
COc1cccc(-c2cccc3c4c([nH]c23)[C@@H]2C[C@H]3[C@@H](C(=O)N2CC4)[C@H](C)ON3C)c1	none (no result: PP5 inh, PP1 counter, JMJD2C inh)
O=S1(=O)c2ccc(N3CCSCC3)cc2Oc2ccccc2CN1Cc1cn(Cc2ccc(F)cc2)nn1	Rev-erbA mod 20.4 (no result: PG9 Ab binder, PP5 inh, PP1 counter, JMJD2C inh) | Rev-erbA confirm 18.8
CCc1ccccc1NC(=O)CSc1nc2c(c(-c3ccco3)c1C#N)CCCC2	Rev-erbA mod 29 | Rev-erbA confirm 20
Cc1ccc2nc(NC(=O)Cc3cccs3)sc2c1	none
Cc1ccc(CN2C(=O)C3CCCN3c3ncccc32)cc1 (centres undefined)	none
COc1ccc(-c2ccc(C#N)c(SCC(=O)Nc3sc4c(c3C#N)CCC4)n2)cc1	Rev-erbA mod 34 | Rev-erbA confirm inactive
COc1ccc(CCNC(=O)c2[nH]c(C)c(C(C)=O)c2C)cc1OC	none
O=[N+]([O-])c1cc(Cl)ccc1N1CCCC1	none
COc1cc2nc(NC(=O)c3ccccc3)[nH]c(=O)c2cc1OC	none
Cc1ccc2nc(Cl)c3nnnn3c2c1	none (no result: PG9 Ab binder, Rev-erbA mod, proKLK7 act)
CC(C)c1ccc(S(=O)(=O)c2nnn3c2nc(N2CCCCC2)c2ccccc23)cc1	Rev-erbA mod 29.9 | Rev-erbA confirm 28.5
Cc1ccc(C2(C(F)(F)F)NC(=O)N3C(=C2C#N)Nc2ccccc23)cc1 (centres undefined)	Rev-erbA mod 33.5 | Rev-erbA confirm 32.3 | RORg counter inactive
CCOc1ccc2nc(N/C(N)=N/C(=S)Nc3cccc(C)c3)nc(C)c2c1	Rev-erbA mod 34.8 | Rev-erbA confirm 36.7 | RORg counter inactive
CCOc1ccc2nc(N/C(N)=N/C(=S)Nc3cccc(OC)c3)nc(C)c2c1	Rev-erbA mod 32.5 | Rev-erbA confirm inactive
CCN1/C(=C/c2ccc3cc(C)ccc3[n+]2CC)Sc2ccccc21	Rev-erbA mod 111 | Rev-erbA confirm 101 | RORg counter inactive
CCOC(=O)CCSc1nc(-c2ccc3c(c2)OCO3)cc(C(F)(F)F)c1C#N	Rev-erbA mod 21 | Rev-erbA confirm inactive
CNC(=S)NNC(=O)c1ccccc1Br	none
COc1ccc(NC(=O)c2sc3ncnc(N4CCN(c5ccccn5)CC4)c3c2C)cc1Cl	Rev-erbA mod 28 | Rev-erbA confirm 20
COC(=O)CCC(=O)OC1(C)C(=O)C=C2C=C(C3CC3)N(Cc3ccco3)C=C2C1=O (centres undefined)	none
S=C(Nc1ccc(I)cc1)OC1CCC12CCC(c1ccccc1)CC2 (centres undefined)	none (no result: PG9 Ab binder, PP5 inh, PP1 counter, JMJD2C inh)
O=S(=O)(Nc1ccc(-c2nc3cccnc3s2)cc1)c1ccc(Cl)s1	none
N#Cc1c(-c2ccccc2)cc(-c2ccccc2)nc1SCc1nnc(-c2ccccc2)o1	Rev-erbA mod 49.7 | Rev-erbA confirm 24.0
CC(C)C[C@H](NC(=O)C1CC1)C(=O)N1CCC[C@H]1C(=O)NCc1ccccc1	none (no result: PP5 inh, PP1 counter, JMJD2C inh)
CCCC1CCC2(CC1)CCC2OC(=O)Nc1ccc2c(c1)OCO2 (centres undefined)	none (no result: PG9 Ab binder, PP5 inh, PP1 counter, proKLK7 act, JMJD2C inh)
N#Cc1ccc(Cn2nnc(-c3ccc(N4CCOCC4)cc3)n2)cc1	none (no result: PG9 Ab binder, PP5 inh, PP1 counter, JMJD2C inh)
COc1ccc(NC(=O)CN(C)C(=O)CNC(=O)c2sc3ccccc3c2Cl)cc1	none
CC(C)(C)OC(=O)N1CCC2CCN(S(C)(=O)=O)CC21 (centres undefined)	none (no result: PP5 inh, PP1 counter, JMJD2C inh)
COc1ccnc(N2CCN(c3cccc(C(F)(F)F)c3)CC2)c1C#N	Rev-erbA mod 28 | Rev-erbA confirm inactive
